FUS suppressor: FUS proteinopathy suppression in yeast. S. cerevisiae FUS-expressing, growth rescue, OD600, 24 h. Potency, µM (series often up to 76.6 µM), most hits filed as activators. hit rate 0.24% among 390,000. AID 1347120;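 also: plate controls were DMSO vehicle for no effect and reference control for full effect; nearly all actives have a fitted effect of over 55% in size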
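Read-out: OD at 600 nm after 24hr at 30C, reporting rescue of FUS-induced yeast toxicity. Cells at OD 0.005 in galactose (2%) minimal medium; compounds tested in a dilution series; CP55940 titration from 92uM final as control.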
Abeta yeast res: compounds reversing amyloid beta toxicity in yeast | yeast expressing A-beta42, growth rescue, OD600, 48 h; response scale: 0% DMSO, 100% iron-clioquinol control | Potency, µM (top dose mostly 46.1 µM), actives largely listed as activators | hit rate 0.063% among 410,000 | AID 1347071; also: nearly all actives have a fitted effect of over 55% in size
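Yeast growth medium received pinned compounds, then yeast cells expressing toxic A-beta were added; plates incubated at 30 C for 48 hr. Growth read as absorbance at 600 nm, normalized to DMSO and equimolar FeCl3 plus clioquinol controls.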
aSyn yeast inh: alpha-synuclein toxicity inhibition in yeast. Potency, µM (doses to about 46.1 µM), for the others: top-dose growth rescue (activation), usual class: activators. Yeast expressing alpha-synuclein, growth rescue, BacTiter-Glo, 24 h. hit rate 0.14% among 370,000; also: % of control where 0% means no effect; nearly all actives have a fitted effect of over 65% in size
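Rescue of yeast growth: cells expressing toxic alpha-synuclein, induced in galactose at OD600 0.02, incubated with compound 24 h at 30 C. ATP luminescence quantified growth; inhibitors of toxicity appear as activators.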
Mito fusion yeast: blocks mitochondrial division or promotes mitochondrial fusion; S. cerevisiae fusion-defective mutant growth rescue, CellTiterGlo 48 h; Potency, µM (series often up to 46.1 µM), for inactives: top-dose growth rescue (activation), most hits filed as activators; hit rate 0.23% among 320,000; also: % of control where 0% means no effect; nearly all actives have a fitted effect of over 45% in size
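Compounds are tested for their ability to restore growth of mitochondrial fusion-defective yeast strains at non-permissive 37C in YPEG medium over 48 hours. Viability is quantified by luciferase luminescence.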
TDP43 rescue: TDP-43 toxicity inhibition in yeast; TDP-43 expressing yeast growth rescue, BacTiter-Glo, 24 h; Potency, µM (doses to about 46.1 µM), for the others: top-dose growth rescue (activation), actives largely listed as activators; hit rate 1.8% among 410,000; AID 652104; also: % of control where 0% means no effect; nearly all actives have a fitted effect of over 50% in size
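Readout is BacTiter-Glo luminescence of cell growth, so inhibitors register as activators. TDP-43-expressing yeast at OD600=0.02 in galactose medium, after raffinose pregrowth to mid-log, were incubated with compound for 24 hr at 30 deg C.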
Active calls of the source: *; i = inactive; u = inconclusive; x = no result given; [ ] = remark or other dose. The list is not random: actives were taken first. Their share in the collection is about 2.2%. Calls follow the shape of the dose curve; as a rule, active = well fitted curve in the direction sought with a large enough effect; inconclusive = small, poorly fitted or top-dose-only effect, or another doubt; inactive = no such curve, though single readings can be large; an effect the other way counts as inactive or inconclusive. Potency is read from the fitted curve at half-maximal effect.

SMILES	FUS suppressor	Abeta yeast res	aSyn yeast inh	Mito fusion yeast	TDP43 rescue
COc1cccc(CNc2nc3cc(-c4ccc(F)cc4)sc3c(=O)n2C)c1OC	i	i	1.2%	x	0.0%
O=C1CN(C(=O)c2ccc(S(=O)(=O)N3CCCCC3)cc2)C(c2ccc(F)cc2)c2cc(Br)ccc2N1 (stereo not drawn)	17.8µM*	i	x	x	10.0%
CCSc1ncc(Cl)c(C(=O)N2CCN(c3ccc(OC)cc3)CC2)n1	i	i	x	x	0.0%
CCC(C)C(=O)Nc1nc(C)c(-c2csc(Nc3ccc(Cl)cc3)n2)s1 (stereo not drawn)	u	i	4.4%	0.8%	28.4%
CCC(C(=O)Nc1ccccc1N1CCCC1)c1ccccc1F (stereo not drawn)	i	x	x	x	x
Cc1ccc(S(=O)(=O)c2nnn3c2nc(N(C)Cc2ccccc2)c2cc(Cl)ccc23)cc1C	i	i	x	x	11.6%
COc1ccc(-c2noc(CSc3nnc(Cc4ccccc4)n3-c3cccc(C)c3)n2)cc1	u	i	x	x	2.6%
COc1c(C)cccc1C(=O)Nc1cccc2ccc(C)nc12	i	i	x	x	22.4µM*
CCc1nnc(NC(=O)[C@@H](NC(=O)c2ccc(C(C)(C)C)cc2)C(C)C)s1	28.2µM*	i	11.3%	13.6%	-16.6%
CCOc1ccc(C(=O)CC(C(=O)O)N2CCCCC2)cc1 (stereo not drawn)	i	i	0.7%[1.84 µM]	0.7%	35.5µM*
COc1ccc(-c2cn3c(C)c(C(=O)N4CCN(c5ccccc5F)CC4)sc3n2)cc1	u	i	0.9%	7.0%	0.0%
N#Cc1ccc(-c2nc3ccc(Br)cn3c2Cc2cccc(Cl)c2)cc1	i	i	-15.3%	x	u
COc1ccc(C2=Nc3ccccc3N(C(=O)c3ccncc3)C2C(=O)NC(C)C)cc1 (stereo not drawn)	i	i	-9.6%	x	2.3%
CC(c1ccc(NC(=O)OC(C)(C)C)cc1)c1cn(C)c2ccccc12 (stereo not drawn)	i	x	x	x	x
O=S(=O)(c1cccc(Cl)c1)N1CCN(c2nc(-c3cccs3)nc3ccccc23)CC1	x	x	1.5%	x	x
CCOC(=O)C1(Cc2ccccc2)CCN(Cc2ccc(C(F)(F)F)cc2)CC1	i	x	x	x	x
COc1cc(NCc2ccccc2O)c2ncccc2c1	i	i	u	4.4%	-4.1%
O=C(Nc1cccc(C(F)(F)F)c1)c1sc(Cl)nc1C(F)(F)F	i	10µM*	-23.0%	3.1%	12.6µM*
Cc1ccc(NC(=S)Nc2cccnc2)c(S(=O)(=O)N2CCCCC2)c1	35.5µM*	i	-0.3%	-0.8%	15.1%
O=C(NNc1cccc(Cl)c1)c1cccnc1Cl	i	i	11.8%	22.4µM*	20.9%
CC(=O)Nc1ccc2c(c1Br)Cc1ccccc1-2	i	i	-9.4%	x	17.8µM*
c1ccc(-c2nc(-c3ccco3)n3ccccc23)cc1	i	i	-1.7%	8.9%	25.1µM*
O=C(OCC(=O)N1CCCC1=O)c1nc(Cl)c(Cl)c(Cl)c1Cl	i	i	4.4%	-3.8%	25.1µM*
FC(F)(F)c1cc(-c2ccccc2)nc(NCC2CCCO2)n1 (stereo not drawn)	i	i	-16.2%	6.6%	12.6µM*
O=c1c2ccccc2sc2nc(C3CCCCC3)n(Cc3ccco3)c(=O)c12	i	i	7.1%	3.55µM*	-11.5%
SMILES	FUS suppressor	Abeta yeast res	aSyn yeast inh	Mito fusion yeast	TDP43 rescue
Cc1cccc(N2CCN(C(=O)COc3cccc4c3OC(C)(C)C4)CC2)c1C	u	i	13.8%	15.8µM*	u
CC(C)=N/N=C1/NC(=O)C(c2ccc(Cl)cc2)S1 (stereo not drawn)	x	u	1.9%	x	20µM*
O=C(NC1CCCCN(Cc2cccc(Cl)c2)C1=O)c1ccc2ccccc2c1 (stereo not drawn)	i	x	x	x	x
O=C(Nc1nc2c(Br)cccc2s1)c1ccc2c(c1)OCCO2	i	x	x	x	x
O=[N+]([O-])c1ccc(/C=N/Nc2nc(N3CCCCC3)nc(N3CCCCC3)n2)cc1	i	i	-2.3%	4.9%	5.2%
CCOC(=O)c1cnc2ccc(OCC)cc2c1N(C)Cc1ccccc1	i	i	14.4%	21.4%	22.4µM*
C=CCN(C)CC#Cc1ccc(C)cc1	i	x	x	x	x
